Reference: PubChem BioAssay (NCATS)
Inconclusive results are not listed. Active and inactive are the calls of the source. Calls follow the shape of the dose curve; as a rule, active = well fitted curve in the direction sought with a large enough effect; inconclusive = small, poorly fitted or top-dose-only effect, or another doubt; inactive = no such curve, though single readings can be large; an effect the other way counts as inactive or inconclusive.

Columns and labels:
[1] = qHTS assay for measurement of the activity of small molecule inhibitors on Zika virus induced Caspase-3 activity in human iPSC derived neural progenitor cells (hNPCs) (AID 1224857); also: nearly all actives have a fitted effect of over 65% in size
Method in brief: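 Human iPSC-derived neural progenitor cells pretreated 1 hr with compounds, then infected with Zika virus (2 FFU/cell) for 6 hours at 37 C. Caspase-3/7 measured by Caspase-Glo luminescence; % inhibition calculated from induction scaled to uninfected (0%) and infected (100%) wells.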

[2] = qHTS assay for measurement of the activity of small molecule inhibitors on Zika virus induced Caspase-3 activity in human astrocytoma cells (AID 1224859)
Method in brief: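 SNB-19 astrocytoma cells, 250/well, pretreated 1 h with compounds, then Zika virus at 2 FFU/cell for 6 h at 37 C; Caspase-Glo 3/7 luminescence after 30 min; percent inhibition normalised to uninfected and infected controls.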

[3] = qHTS assay to identify small molecule inhibitors of chordoma cells - UCH-2 (AID 1259356); also: series mostly up to about 46 µM
[4] = P-glycoprotein substrates identified in KB-8-5-11 adenocarcinoma cell line, qHTS therapeutic library screen (AID 1346987); settings: outcome: dose series up to 44.5 µM; also: series mostly up to about 44 µM; nearly all actives have a fitted effect of over 65% in size
Method in brief: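 In this qHTS, P-gp-rich KB-8-5-11 cells received library compounds across a concentration range. Viability was quantified by luminescence after 72 h at 37 degree C.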

[5] = NS1 protein of Zika virus - qHTS assay to identify small molecule inhibitors in human HEK 293 cells (AID 1347053); also: series mostly up to about 46 µM; nearly all actives have a fitted effect of over 55% in size
Method in brief: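 Read-out is a two-antibody TR-FRET for ZIKV NS1, normalized between uninfected cells and infected cells. Compound added 1 h before MR766 infection at MOI 0.5; human HEK 293 cells incubated 24 h, 37 C.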

[6] = qHTS of pediatric cancer cell lines to identify multiple opportunities for drug repurposing: Primary screen for TC32 cells (AID 1347089); also: nearly all actives have a fitted effect of over 60% in size
Method in brief: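 Luminescent ATP read-out (CellTiter-Glo) of metabolically active TC32 cells after 48 h exposure. Concentration-response curves came from 11-point (MIPE, 0.78 nM–46 µM) or 8-point (NPC, 0.59 nM–46 µM) primary titrations; follow-up used 11 points.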

[7] = qHTS of pediatric cancer cell lines to identify multiple opportunities for drug repurposing: Primary screen for DAOY cells (AID 1347090); also: series mostly up to about 46 µM; nearly all actives have a fitted effect of over 55% in size
Method in brief: (§1)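 Viability measured as metabolically active cells via CellTiter-Glo luminescence following 48 hours of compound exposure, 11-point dilutions in confirmatory testing. 500-1,000 cells/well plated 5 hours before dosing; controls were DMSO and 2.3 µM bortezomib.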

[8] = qHTS of pediatric cancer cell lines to identify multiple opportunities for drug repurposing: Primary screen for A673 cells (AID 1347092); also: nearly all actives have a fitted effect of over 45% in size
Method in brief: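 Cell viability of A673 measured by CellTiter-Glo ATP luminescence after 48 hours compound exposure. Dilution series spanned 0.78 nM to 46 µM (MIPE, 11-point) or 0.59 nM to 46 µM (NPC, 8-point); bortezomib 2.3 uM positive control.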

[9] = qHTS of pediatric cancer cell lines to identify multiple opportunities for drug repurposing: Primary screen for SK-N-MC cells (AID 1347093); also: series mostly up to about 46 µM
Method in brief: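 Metabolically active cells were quantified by ATP-dependent luminescence (CellTiter-Glo, 15 min at room temperature) following 48 h treatment. Cells had been plated at 500-1,000 per well and settled for 5 h beforehand.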

[10] = qHTS of pediatric cancer cell lines to identify multiple opportunities for drug repurposing: Primary screen for BT-37 cells (AID 1347094); also: series mostly up to about 57 µM
Method in brief: (§2)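 Cells plated at 500-1,000/well in growth medium, compounds added after 5 h. MIPE tested at 11 points (from 0.78 nM), NPC at 8 points (from 0.59 nM). CellTiter-Glo luminescence after 48 h; concentration-response curves from primary screen.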

[11] = qHTS of pediatric cancer cell lines to identify multiple opportunities for drug repurposing: Primary screen for NB-EBc1 cells (AID 1347095)
Method in brief: as §2

[12] = qHTS of pediatric cancer cell lines to identify multiple opportunities for drug repurposing: Primary screen for U-2 OS cells (AID 1347096); also: nearly all actives have a fitted effect of over 50% in size
Method in brief: (§3)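 Viability after 48 h compound treatment at 37C, 500-1,000 cells/well, read as ATP luminescence with CellTiter-Glo. Primary screens used 11-point (MIPE, 0.78 nM-46 µM) or 8-point (NPC, 0.59 nM-46 µM) final concentrations; follow-up screens used 11-point dilutions.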

[13] = qHTS of pediatric cancer cell lines to identify multiple opportunities for drug repurposing: Primary screen for Saos-2 cells (AID 1347097); also: nearly all actives have a fitted effect of over 40% in size
Method in brief: as §2

[14] = qHTS of pediatric cancer cell lines to identify multiple opportunities for drug repurposing: Primary screen for SK-N-SH cells (AID 1347098);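 also: DMSO served as neutral control and bortezomib at 2.3 µM as positive control; nearly all actives have a fitted effect of over 65% in size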
Method in brief: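 Cells (500-1,000/well) rested 5 h, then received compounds for 48 h; metabolically active cells were measured by CellTiter-Glo luminescence. Final concentrations spanned up to 46 µM (MIPE, 11-point) or 0.59 nM-46 µM (NPC, 8-point) in primary screens, 11-point in follow-ups.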

[15] = qHTS of pediatric cancer cell lines to identify multiple opportunities for drug repurposing: Primary screen for NB1643 cells (AID 1347099); also: nearly all actives have a fitted effect of over 50% in size
Method in brief: as §2

[16] = qHTS of pediatric cancer cell lines to identify multiple opportunities for drug repurposing: Primary screen for LAN-5 cells (AID 1347100)
Method in brief: as §3

[17] = qHTS of pediatric cancer cell lines to identify multiple opportunities for drug repurposing: Primary screen for SJ-GBM2 cells (AID 1347091)
Method in brief: as §1

Measured: Potency

CC(=O)NCc1c(I)c(NC(C)=O)c(I)c(C(=O)O)c1I
not listed: [17]
inactive: all other assays above

CC(=O)OC[C@H]1O[C@@](COC(C)=O)(O[C@H]2O[C@H](COC(C)=O)[C@@H](OC(C)=O)[C@H](OC(C)=O)[C@H]2OC(C)=O)[C@@H](OC(C)=O)[C@@H]1OC(C)=O
not listed: [3] | [12]
inactive: all other assays above

CC(CSC(=O)c1ccccc1)C(=O)N1C[C@@H](Sc2ccccc2)C[C@H]1C(=O)O (stereo not given in full)
not listed: [3] | [9]
inactive: all other assays above

O=C(O)c1ccccc1OP(=O)(O)O
inactive: all assays above

O=C(Cn1ccnc1[N+](=O)[O-])NCCO
not listed: [10] | [15]
inactive: all other assays above

CCN(CC)S(=O)(=O)c1ccc(C(=O)O)cc1
not listed: [12]
inactive: all other assays above

Cc1c(C(=O)NCCO)[n+](=O)c2ccccc2n1[O-]
not listed: [15]
inactive: all other assays above

C[C@]1(Cn2ccnn2)[C@H](C(=O)O)N2C(=O)C[C@H]2S1(=O)=O
inactive: all assays above

Cc1cc(NC(=O)C2=C(O)c3ccccc3S(=O)(=O)N2C)no1
not listed: [3] | [10] | [13]
inactive: all other assays above

CC1CC(OC(=O)c2ccccc2O)CC(C)(C)C1 (stereo not given)
not listed: [3] | [9]
inactive: all other assays above

CC(C)(C)C(=O)OCOC(=O)[C@@H]1N2C(=O)[C@@H](NC(=O)[C@H](N)c3ccccc3)[C@H]2SC1(C)C
not listed: [3] | [9] | [10]
inactive: all other assays above
